Source: PubChem BioAssay (EPA / NIEHS)
Calls of active or inactive are those of the source. How the source made its calls: active means hit-call score of the fitted dose curve at least 0.9, where 1 is the maximum; inactive means score below 0.9.

What was measured:
[1] = read-out: Interleukin-6 (IL6), IL6 (gene 3569); test: BSK_CASM3C_IL6: BioMAP Diversity Plus: CASM3C Assay for Interleukin-6 (IL6) Biomarker Activity for (AID 2283040); settings: primary human coronary artery smooth muscle cells; actives raise or lower the signal
[2] = read-out: Tissue plasminogen activator (tPA), PLAT (gene 5327); test: BSK_BE3C_tPA: BioMAP Diversity Plus: BE3C Assay for Tissue plasminogen activator (tPA) Biomarker Activity (AID 2283041); settings: primary human bronchial epithelial cells; actives raise or lower the signal
Method in brief: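 ELISA read-out of tPA on human primary bronchial epithelial cells, 24 h post-dosing; bidirectional fit vs DMSO negative control/baseline.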

[3] = read-out: Interleukin-8 (IL8), CXCL8 (gene 3576); test: BSK_CASM3C_IL8: BioMAP Diversity Plus: CASM3C Assay for Interleukin-8 (IL8) Biomarker Activity (AID 2283042); settings: primary human coronary artery smooth muscle cells; actives raise or lower the signal;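 further: IL-8 protein level quantified by ELISA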
[4] = read-out: Human Leukocyte Antigen - DR isotype (HLADR), HLA-DRA (gene 3122); test: BSK_CASM3C_HLADR: BioMAP Diversity Plus: CASM3C Assay for Human Leukocyte Antigen - DR isotype (HLADR) Biomarker Activity (AID 2283043); settings: primary human coronary artery smooth muscle cells; actives raise or lower the signal;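 further: cell-surface HLA-DR protein level quantified by ELISA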
[5] = read-out: Macrophage colony-stimulating factor (MCSF), CSF1 (gene 1435); test: BSK_CASM3C_MCSF: BioMAP Diversity Plus: CASM3C Assay for Macrophage colony-stimulating factor (MCSF) Biomarker Activity (AID 2283044); settings: primary human coronary artery smooth muscle cells; actives raise or lower the signal;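 further: M-CSF protein amount quantified by ELISA after 24 h exposure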
[6] = read-out: Low-density lipoprotein receptor (LDLR), LDLR (gene 3949); test: BSK_CASM3C_LDLR: BioMAP Diversity Plus: CASM3C Assay for Low-density lipoprotein receptor (LDLR) Biomarker Activity (AID 2283045); settings: primary human coronary artery smooth muscle cells; actives raise or lower the signal;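 further: LDLR protein level on the cell surface quantified by ELISA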
[7] = read-out: Monocyte Chemoattractant Protein-1 (MCP1), CCL2 (gene 6347); test: BSK_CASM3C_MCP1: BioMAP Diversity Plus: CASM3C Assay for Monocyte Chemoattractant Protein-1 (MCP1) Biomarker Activity (AID 2283046); settings: primary human coronary artery smooth muscle cells; actives raise or lower the signal;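 further: MCP-1 level quantified by ELISA 24 h after dosing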
[8] = BSK_CASM3C_Proliferation: Cell Proliferation Assessment in the BioMAP Diversity Plus: CASM3C Assay (AID 2283047); settings: primary human coronary artery smooth muscle cells;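 further: sulforhodamine B total protein stain as relative cell number at 560 nm; sub-confluent cells exposed 48 h before staining; fitted both ways against DMSO so gain or loss of cell number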
[9] = read-out: Monokine induced gamma interferon (MIG), CXCL9 (gene 4283); test: BSK_CASM3C_MIG: BioMAP Diversity Plus: CASM3C Assay for Monokine induced gamma interferon (MIG) Biomarker Activity (AID 2283048); settings: primary human coronary artery smooth muscle cells; actives raise or lower the signal;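 further: MIG protein level measured by ELISA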
[10] = read-out: serum amyloid A (SAA), SAA1 (gene 6288); test: BSK_CASM3C_SAA: BioMAP Diversity Plus: CASM3C Assay for serum amyloid A (SAA) Biomarker Activity (AID 2283049); settings: primary human coronary artery smooth muscle cells; actives raise or lower the signal;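 further: SAA protein level quantified by ELISA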
[11] = BSK_CASM3C_SRB: Viability Assessment in the BioMAP Diversity Plus: CASM3C Assay (AID 2283050); settings: primary human coronary artery smooth muscle cells;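 further: total protein by SRB staining as cytotoxicity measure in parallel cultures; cells exposed to compound for 24 h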
[12] = read-out: Thrombomodulin, THBD (gene 7056); test: BSK_CASM3C_Thrombomodulin: BioMAP Diversity Plus: CASM3C Assay for Thrombomodulin Biomarker Activity (AID 2283051); settings: primary human coronary artery smooth muscle cells; actives raise or lower the signal;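 further: thrombomodulin protein level measured by ELISA 24 h after dosing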
[13] = read-out: Tissue Factor, F3 (gene 2152); test: BSK_CASM3C_TissueFactor: BioMAP Diversity Plus: CASM3C Assay for Tissue Factor Biomarker Activity (AID 2283052); settings: primary human coronary artery smooth muscle cells; actives raise or lower the signal;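 further: cell surface tissue factor protein level read by ELISA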
[14] = read-out: Interferon-gamma inducible Protein 10 (IP10), CXCL10 (gene 3627); test: BSK_hDFCGF_IP10: BioMAP Diversity Plus: hDFCGF Assay for Interferon-gamma inducible Protein 10 (IP10) Biomarker Activity (AID 2283053); settings: primary human foreskin fibroblasts; actives raise or lower the signal
Method in brief: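 ELISA read-out of IP-10 (CXCL10) from primary human skin fibroblasts, 24 h after compound addition. Gain or loss of signal versus DMSO baseline, bidirectional curve fitting.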

[15] = read-out: Urokinase-type plasminogen activator receptor (uPAR), PLAUR (gene 5329); test: BSK_CASM3C_uPAR: BioMAP Diversity Plus: CASM3C Assay for Urokinase-type plasminogen activator receptor (uPAR) Biomarker Activity (AID 2283054); settings: primary human coronary artery smooth muscle cells; actives raise or lower the signal;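 further: cell-surface uPAR protein level quantified by ELISA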
[16] = read-out: Vascular cell adhesion molecule 1 (VCAM1), VCAM1 (gene 7412); test: BSK_CASM3C_VCAM1: BioMAP Diversity Plus: CASM3C Assay for Vascular cell adhesion molecule 1 (VCAM1) Biomarker Activity (AID 2283055); settings: primary human coronary artery smooth muscle cells; actives raise or lower the signal;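 further: VCAM-1 protein level quantified by ELISA on the cells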
[17] = read-out: Collagen III, COL3A1 (gene 1281); test: BSK_hDFCGF_CollagenIII: BioMAP Diversity Plus: hDFCGF Assay for Collagen III Biomarker Activity (AID 2283056); settings: primary human foreskin fibroblasts; actives raise or lower the signal
Method in brief: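 Cells: human foreskin fibroblasts, primary. Dosing followed by 24 h incubation, then ELISA for collagen III. Both increases and decreases scored relative to DMSO.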

[18] = read-out: Epidermal growth factor receptor (EGFR), EGFR (gene 1956); test: BSK_hDFCGF_EGFR: BioMAP Diversity Plus: hDFCGF Assay for Epidermal growth factor receptor (EGFR) Biomarker Activity (AID 2283057); settings: primary human foreskin fibroblasts; actives raise or lower the signal
Method in brief: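 ELISA readout of EGFR on human dermal fibroblasts (primary foreskin cells), 24 h post-dosing; bidirectional curve fit vs DMSO baseline, gain or loss of signal scored.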

[19] = read-out: Interleukin-8 (IL8), CXCL8 (gene 3576); test: BSK_hDFCGF_IL8: BioMAP Diversity Plus: hDFCGF Assay for Interleukin-8 (IL8) Biomarker Activity (AID 2283058); settings: primary human foreskin fibroblasts; actives raise or lower the signal
Method in brief: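 IL-8 levels from compound-treated primary human fibroblasts were read by ELISA at 24 h, with DMSO serving as baseline for bidirectional fitting.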

[20] = BSK_hDFCGF_Proliferation: Cell Proliferation Assessment in the BioMAP Diversity Plus: hDFCGF Assay (AID 2283059); settings: primary human foreskin fibroblasts;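 further: curves fitted for both rise and fall of signal versus DMSO baseline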
Method in brief: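 This proliferation readout used SRB total-protein staining of human foreskin fibroblasts […], normalized to DMSO with bidirectional curve fitting.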

Measured: AC50

Cc1nc(-c2ccccn2)ncc1C(=O)Nn1cc(C)c2cc(F)ccc21
active: [8] 22.6 µM | [12] 20 µM
inactive: all other assays above

O=C(O)[C@H](O)[C@@H](O)C(=O)O
inactive: all assays above

C=CCc1cc(S(=O)(=O)c2ccc(O)c(CC=C)c2)ccc1O
active: [2] 7.78 µM | [3] 17.6 µM | [4] 13.6 µM | [5] 28.2 µM | [6] 32.2 µM | [7] 16.2 µM | [8] 14.3 µM | [9] 31.4 µM | [10] 28.3 µM | [11] 31.2 µM | [13] 36.7 µM | [14] 29 µM | [15] 21.7 µM | [16] 35.7 µM | [17] 6.52 µM | [19] 34.4 µM | [20] 9.21 µM
inactive: [1] | [12] | [18]

FC(F)=C(F)C(F)(F)C(F)(F)C(F)(F)C(F)(F)C(F)(F)C(F)(F)F
inactive: all assays above

CCCCCCCC1CCC(=O)O1 (stereo not given)
inactive: all assays above

CC(=O)c1ccccc1
inactive: all assays above
